The record followed here is PubChem BioAssay (NCATS).

Assay [1] has as its target Cytochrome P450 3A4 (Homo sapiens) (UniProt P08684). As to the kind of experiment: qHTS Assay for Activators of Cytochrome P450 3A4 (AID 885). Further: nearly all actives have a fitted effect of over 65% in size. Put shortly:
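Luminescent readout of luciferin formed from 25 uM Luciferin-PPXE (KM level) by 20 nM CYP3A4 in 200 mM KPO4, with 60 min NADPH-driven reaction at room temperature after 10 min compound exposure. Ketoconazole (57 uM) defined 100% inhibition.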
In general terms: Quantitative high-throughput screening tests each substance at several concentrations.

Assay [2] can be described thus: qHTS Assay for Identification of Small Molecule Antagonists for Thrombopoietin (TPO) Signaling Pathway (AID 918). Further: potency means the concentration at half of the fitted maximal effect; nearly all actives have a fitted effect of over 60% in size. Particulars: TPO-dependent cell signaling reporter, antagonist mode. In a few lines:
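Inhibitors of TPO signaling are sought by stimulating IL-3-starved murine Ba/F3 cells (human TPO receptor, Glycoprotein IIb-driven luciferase) with TPO at its EC50 of 26 pM alongside compound. After 24 hrs at 37 C, reporter luminescence is measured.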

For assay [3], the target named is M-phase phosphoprotein 8 (Homo sapiens) (UniProt Q99549). The assay can be described thus: qHTS Validation Assay for Inhibitors for MPP8 Chromodomain Interactions with Methylated Histone Tails (AID 488949). Further: top concentration of the series differs between compounds; nearly all actives have a fitted effect of over 55% in size. In a few lines: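 MPP8 (50 nM) was preincubated with biotinylated H3(1-18)K9me3 peptide (50 nM) in PBS pH 7.4, 0.01% Tween-20 for 30 min at room temperature, then with compounds for 30 min; binding was detected by AlphaScreen.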

The target of assay [4] is Arylsulfatase A (Homo sapiens) (UniProt P15289). The assay can be described thus: qHTS screen for enhancers of Arylsulfatase A (ASA1): LOPAC Validation Assay (AID 720538). Put shortly: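 SV40-transformed skin fibroblasts from an MLD patient (ASA-I179S) were treated with compounds for 48h at 37 degree C, then lysed with 0.5mM pNCS final substrate for 14h at room temperature; NaOH stop, fluorescence read (Ex=525 nm; Em=598 nm).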

Records with an inconclusive call do not appear. Activity calls are given as the source filed them. The call rests on the fitted dose curve; in most records, active means well fitted curve in the direction sought with a large enough effect; inconclusive means small, poorly fitted or top-dose-only effect, or another doubt; inactive means no such curve, though single readings can be large; an effect the other way counts as inactive or inconclusive.

Sequence of M-phase phosphoprotein 8 (Homo sapiens) (Q99549 whole entry, looked up): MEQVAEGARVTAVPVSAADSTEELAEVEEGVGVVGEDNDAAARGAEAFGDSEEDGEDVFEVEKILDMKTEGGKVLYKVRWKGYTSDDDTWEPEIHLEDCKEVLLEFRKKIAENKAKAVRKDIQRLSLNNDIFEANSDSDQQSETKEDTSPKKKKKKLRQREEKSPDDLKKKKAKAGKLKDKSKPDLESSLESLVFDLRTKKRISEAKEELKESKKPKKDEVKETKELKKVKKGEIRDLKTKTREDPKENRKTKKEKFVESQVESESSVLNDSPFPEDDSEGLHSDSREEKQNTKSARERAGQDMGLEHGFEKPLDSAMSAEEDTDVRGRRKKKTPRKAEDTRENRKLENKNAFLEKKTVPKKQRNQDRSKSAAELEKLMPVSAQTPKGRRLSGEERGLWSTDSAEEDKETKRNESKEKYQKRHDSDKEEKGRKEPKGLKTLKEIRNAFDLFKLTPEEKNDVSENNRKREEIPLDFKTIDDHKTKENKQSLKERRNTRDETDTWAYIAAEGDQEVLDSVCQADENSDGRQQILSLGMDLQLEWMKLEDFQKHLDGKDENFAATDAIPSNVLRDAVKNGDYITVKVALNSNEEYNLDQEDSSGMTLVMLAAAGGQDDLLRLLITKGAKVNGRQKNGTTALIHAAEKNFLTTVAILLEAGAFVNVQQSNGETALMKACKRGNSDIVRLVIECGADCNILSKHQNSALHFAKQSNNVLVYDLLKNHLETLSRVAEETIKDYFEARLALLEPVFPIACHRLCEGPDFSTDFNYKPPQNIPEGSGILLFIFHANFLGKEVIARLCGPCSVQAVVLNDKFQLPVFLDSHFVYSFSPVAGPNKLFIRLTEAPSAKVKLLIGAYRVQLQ
Sequence of Arylsulfatase A (Homo sapiens) (P15289 whole entry, looked up): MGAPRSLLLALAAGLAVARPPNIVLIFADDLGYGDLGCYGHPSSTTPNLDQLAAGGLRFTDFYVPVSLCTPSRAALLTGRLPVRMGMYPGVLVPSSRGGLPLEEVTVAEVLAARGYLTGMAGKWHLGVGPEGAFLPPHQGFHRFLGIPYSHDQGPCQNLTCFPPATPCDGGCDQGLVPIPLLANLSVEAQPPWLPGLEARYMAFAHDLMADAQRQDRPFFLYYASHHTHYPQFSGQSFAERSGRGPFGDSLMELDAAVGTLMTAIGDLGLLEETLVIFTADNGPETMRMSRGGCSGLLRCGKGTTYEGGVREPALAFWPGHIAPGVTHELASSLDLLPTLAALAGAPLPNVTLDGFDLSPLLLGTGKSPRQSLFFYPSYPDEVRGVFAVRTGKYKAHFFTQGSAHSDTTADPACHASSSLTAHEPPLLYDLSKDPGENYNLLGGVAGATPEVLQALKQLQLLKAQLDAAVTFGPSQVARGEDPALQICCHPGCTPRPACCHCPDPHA
Sequence of Cytochrome P450 3A4 (Homo sapiens) (P08684 whole entry, looked up): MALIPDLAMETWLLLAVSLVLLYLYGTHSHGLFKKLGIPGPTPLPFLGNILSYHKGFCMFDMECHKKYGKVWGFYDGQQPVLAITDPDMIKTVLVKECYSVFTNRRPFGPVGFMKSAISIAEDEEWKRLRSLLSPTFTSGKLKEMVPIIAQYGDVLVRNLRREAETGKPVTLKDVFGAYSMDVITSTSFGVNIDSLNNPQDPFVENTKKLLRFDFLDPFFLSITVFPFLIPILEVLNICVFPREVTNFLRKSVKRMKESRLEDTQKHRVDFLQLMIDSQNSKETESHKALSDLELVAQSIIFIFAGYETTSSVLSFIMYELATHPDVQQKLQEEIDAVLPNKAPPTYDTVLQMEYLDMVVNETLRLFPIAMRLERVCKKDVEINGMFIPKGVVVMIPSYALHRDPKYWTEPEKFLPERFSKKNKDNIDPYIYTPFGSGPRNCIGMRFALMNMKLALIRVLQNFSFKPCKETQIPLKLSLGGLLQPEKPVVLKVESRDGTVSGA

For the compound `CC(C)COC(=O)OCN1C(=O)CN(CCN2CC(=O)N(COC(=O)OCC(C)C)C(=O)C2)CC1=O`, the Potency entry in assay [1], in assay [3] and in assay [4] was “inactive” each time. The Potency in assay [2] was 251 nM (active).
